Our source for the outcome and AC50 values is PubChem BioAssay (EPA / NIEHS).

Test [1] can be described thus: TOX21_p53_BLA_p2_viability: Viability Assessment in the Tox21 HCT-116 p53 Agonism Beta-lactamase Assay, Phase 2 (AID 2283591).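 Further: actives lower the ATP signal meaning cytotoxicity.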 The essentials: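 HCT116 p53-bla cells, 4000/well, dosed after 5 h plating (217-fold dilution of DMSO stocks) and incubated 16 h at 37C. Viability taken as cellular ATP by CellTiter-Glo luminescence after 30 min RT; signal loss marks cytotoxicity.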

In test [2] the target is Cellular tumor antigen p53 (Homo sapiens) (UniProt P04637). The test is described as follows: TOX21_p53_BLA_p2_ratio: Tox21 HCT-116 p53 Agonism Beta-lactamase Assay, Ratio, Phase 2 (AID 2283592). In a few lines:
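Readout: blue/green (460/530 nm) FRET emission ratio after 2 h CCF4-AM loading at room temperature, excitation 405 nm. HCT116 p53 bla cells, 16 h compound exposure at 37C, 5% CO2; agonist direction fitted against DMSO baseline.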

The nature of test [3]: TOX21_p53_BLA_p3_viability: Viability Assessment in the Tox21 HCT-116 p53 Agonism Beta-lactamase Assay, Phase 3 (AID 2283593).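 Further: cells exposed to compound for 16 h before reading.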 In a few lines:
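HCT116 cells, 4000/well, dosed 5 h after plating by pin transfer (217-fold dilution from DMSO stock) and incubated 16 h at 37C, 5% CO2. Viability read as ATP luminescence with CellTiter-Glo after 30 min at room temperature.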

Test [4] is described as follows: TOX21_p53_BLA_p4_viability: Viability Assessment in the Tox21 HCT-116 p53 Agonism Beta-lactamase Assay, Phase 4 (AID 2283597).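 Further: hits lower the luminescence signal meaning cytotoxicity.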 The essentials: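 ATP content by CellTiter-Glo luminescence, 30 min RT, read after the beta-lactamase ratio step. Cells: HCT116, 4000/well, compound added after 5 h, exposure 16 h at 37C. Signal loss = reduced viability.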
Test [5] is described as follows: TOX21_p53_BLA_p5_viability: Viability Assessment in the Tox21 HCT-116 p53 Agonism Beta-lactamase Assay, Phase 5 (AID 2283600). In a few lines:
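ATP luminescence (CellTiter-Glo, 30 min, RT) served as the viability read-out, with loss of signal indicating cytotoxicity. Compounds in DMSO were pinned at a 217-fold dilution onto 4000 cells/well and incubated 16 h, 37C.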

For test [6], the target named is Cellular tumor antigen p53 (Homo sapiens) (UniProt P04637). The test is described as follows: TOX21_p53_BLA_p4_ratio: Tox21 HCT-116 p53 Agonism Beta-lactamase Assay, Ratio, Phase 4 (AID 2283601). In a few lines: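 HCT-116 p53 beta-lactamase reporter cells (4000/well) preincubated 5 h, then compound (217-fold dilution of DMSO stock) for 16 h at 37C. CCF4-AM substrate added 2 h at room temperature; 460/530 nm emission ratio fitted upward versus DMSO.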

The target is the same in test [7]. The test is described as follows: TOX21_p53_BLA_p3_ratio: Tox21 HCT-116 p53 Agonism Beta-lactamase Assay, Ratio, Phase 3 (AID 2283596). In a few lines: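 Cells were seeded at 4000/well, rested 5 h at 37C, then dosed with DMSO compound solutions (217-fold dilution) for 16 h. CCF4-AM substrate was loaded for 2 h at room temperature, and the 460/530 nm emission ratio was fitted for gain of signal versus DMSO.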

Test [8] has the same target. The test is described as follows: TOX21_p53_BLA_p5_ratio: Tox21 HCT-116 p53 Agonism Beta-lactamase Assay, Ratio, Phase 5 (AID 2283599). In a few lines:
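HCT-116 p53-bla cells (4000/well) plated 5 h, dosed with compound (217-fold DMSO dilution) for 16 h at 37 C; CCF4-AM substrate 2 h at room temperature. Activity is the 460/530 nm emission ratio (405 nm excitation), fitted in gain-of-signal direction versus DMSO.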

The structures appear in SMILES notation. Records with an inconclusive call do not appear. Activity calls are given as the source filed them. How the source made its calls: active means hit-call score of the fitted dose curve at least 0.9, where 1 is the maximum; inconclusive means response in the unintended direction; inactive means score below 0.9.

Chain of Cellular tumor antigen p53 (Homo sapiens) (P04637 whole entry, looked up): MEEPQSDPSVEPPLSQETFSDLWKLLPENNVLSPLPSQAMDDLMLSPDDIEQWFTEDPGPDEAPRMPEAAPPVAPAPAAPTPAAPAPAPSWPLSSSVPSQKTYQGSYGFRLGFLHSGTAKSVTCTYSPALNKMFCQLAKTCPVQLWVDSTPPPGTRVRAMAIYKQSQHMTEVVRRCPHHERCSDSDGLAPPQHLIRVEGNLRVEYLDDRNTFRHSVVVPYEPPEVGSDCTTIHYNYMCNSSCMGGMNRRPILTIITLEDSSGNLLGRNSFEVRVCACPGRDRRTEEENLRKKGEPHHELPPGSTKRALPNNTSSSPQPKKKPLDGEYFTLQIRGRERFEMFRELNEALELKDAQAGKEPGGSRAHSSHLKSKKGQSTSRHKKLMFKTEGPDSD

For the compound `Clc1c(Cl)c(Cl)c(Cl)c(Cl)c1Cl`, the compound was classed as inactive in test [1], in test [2], in test [3], in test [4], in test [5] and in test [6].
Turning to `CC(Cl)CCl` (centres undefined), the call in test [1], in test [2], in test [7], in test [4], in test [8] and in test [5] was inactive. Also, the outcome in test [6] was inactive.
Regarding `O=C(CCl)c1ccc(Oc2ccc(C(=O)CCl)cc2)cc1`, the outcome in test [1], in test [7], in test [4] and in test [8] was inactive. The results for the AC50 in test [2] and in test [6] were 43.4 µM (active) and 41.9 µM (active), respectively.

For orientation: AC50 means the midpoint of the concentration-response curve, whichever way the signal moves.
